Among all 1,400 compounds or so, fewer than 10 were called active.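 Rule for the calls: active = fluorescence-lowering compounds whose fitted half-maximal concentration is at or below ten times the highest valid dose tested; inconclusive = flat curve at 30 to 70% inhibition, or poor fit; inactive = the rest.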 Only a sample is shown.

Sequence of Histone deacetylase 3 (Homo sapiens) (O15379 whole entry, looked up): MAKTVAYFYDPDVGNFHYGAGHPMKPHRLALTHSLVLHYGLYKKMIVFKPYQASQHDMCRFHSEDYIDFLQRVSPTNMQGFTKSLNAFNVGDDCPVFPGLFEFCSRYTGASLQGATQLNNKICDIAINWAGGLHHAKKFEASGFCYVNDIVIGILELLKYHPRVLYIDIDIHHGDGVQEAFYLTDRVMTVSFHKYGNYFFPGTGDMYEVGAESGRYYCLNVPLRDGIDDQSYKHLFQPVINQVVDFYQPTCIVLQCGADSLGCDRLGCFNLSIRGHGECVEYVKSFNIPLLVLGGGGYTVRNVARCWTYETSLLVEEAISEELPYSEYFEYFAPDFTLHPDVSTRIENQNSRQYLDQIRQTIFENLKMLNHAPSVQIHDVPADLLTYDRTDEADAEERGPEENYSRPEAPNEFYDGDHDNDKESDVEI

The assay concerns the target Histone deacetylase 3 (Homo sapiens) (UniProt O15379). The assay is described as follows: inhibition of human HDAC3 enzymatic activity – biochemical, fluorescence, cherry-picked samples, counter-screen for JMJD2C/GASC1 demethylase inhibitor project, dose response (AID 485318).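 Note: enzyme preincubated with compound before substrate and trypsin were added.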 Conditions: recombinant HDAC3, fluorogenic peptide/trypsin coupled; series mostly up to 12 µM. For orientation: A counterscreen serves to expose hits that act by an unwanted route or on another target.
Regarding `CC(=O)N1CCN(c2ccc(NC(=O)c3ccc4ccccc4c3)cc2)CC1`, the outcome was inactive.

As for `CCN(CC)C(CNS(=O)(=O)c1ccc(Cl)cc1)c1ccccc1` (stereo unspecified), the result was inactive.

As for `CCNC(=S)NC(=NCc1cccnc1)Nc1nc(C)cc(C)n1`, the outcome was inactive.

`Cc1ccc(N2NC3(CCN(C(N)=O)CC3)NC2=O)cc1`: the outcome was inactive.

`C=CCNC(=S)NNC(=O)COc1cccc(Cl)c1`: the outcome was inactive.

`O=C(O)c1ccccc1OCCOc1ccccc1C(=O)O`: the result was inactive.

As for `O=C1NCCC/C1=N/Nc1ccc(F)cc1`, the outcome was inactive.

For `CC(C)NC(=O)N(C)C[C@H]1Oc2ccc(NS(=O)(=O)c3ccccc3)cc2C(=O)N([C@H](C)CO)C[C@H]1C`, the outcome was inactive.

Consider `COc1ccc(-n2cc(C(=O)O)c3ccccc3c2=O)cc1`, for which the result was inactive.

For `O=C(C1CCCCC1)N1CCC(c2nc3c(nnn3Cc3c(F)cccc3Cl)c(=O)[nH]2)CC1`, the outcome was inactive.

Turning to `Cc1ccc(C)c(Cn2c(C(=O)OC(C)C)cc3c2ccn3C)c1`, the result was inactive.

With `NC(=O)COc1cccc2cccnc12`, the result was inactive.

Consider `Cn1c(=O)c2[nH]c(=O)cnc2n(C)c1=S`, for which the result was inactive.

For `Cn1nc(N)nc1N1CCN(c2ccc(F)cc2)CC1`, the result was inactive.

Regarding `NS(=O)(=O)c1ccc(CNC(=S)Nc2ccc(F)c(Cl)c2)cc1`, the result was inactive.

Consider `O=C(O)c1ccc2c(c1)C(=O)N(CCC1=CCCCC1)C2=O`, for which the outcome was inactive.

Turning to `CC(C)N(Cc1ccccc1)C(=O)COC(=O)c1ccc2c(c1)OCCO2`, the outcome was inactive.

In the case of `NC(=O)NC(=O)CSc1nnc(-c2ccco2)n1Cc1ccccc1`, the outcome was inactive.

As to `O=C(OCc1nnc(-c2ccccc2)o1)c1cc(S(=O)(=O)N2CCOCC2)c(Cl)cc1Cl`, the outcome was inactive.

With `COc1ccc(C)cc1NC(=O)CN(C)S(=O)(=O)c1ccc2c(c1)CC(C)N2C(C)=O` (stereo unspecified), the outcome was inactive.

As to `OC[C@H]1O[C@@H]2O[C@H]3[C@H](O)[C@@H](O)[C@@H](O[C@H]4[C@H](O)[C@@H](O)[C@@H](O[C@H]5[C@H](O)[C@@H](O)[C@@H](O[C@H]6[C@H](O)[C@@H](O)[C@@H](O[C@H]7[C@H](O)[C@@H](O)[C@@H](O[C@H]1[C@H](O)[C@H]2O)O[C@@H]7CO)O[C@@H]6CO)O[C@@H]5CO)O[C@@H]4CO)O[C@@H]3CO`, the result was inactive.

On to `Cc1ccc(C(=O)NCC(=O)OCC(=O)Nc2ccc(Cl)cc2C(F)(F)F)cc1C`, for which the outcome was inactive.

For `O=c1[nH]cnc2c1c(-c1ccccc1)cn2-c1ccccc1`, the outcome was inactive.

`Cc1nc2nc(C)c(CCC(=O)NCc3ccc4c(c3)OCO4)c(C)n2n1`: the result was inactive.

With `O=c1[nH]cc(N2CCCCCC2)c(=O)[nH]1`, the outcome was inactive.

Turning to `O=C(NCc1nnc(SCC(=O)N2CCCCC2)o1)c1c(F)cccc1F`, the result was inactive.

For the compound `O=C(c1cccs1)N1CCN(S(=O)(=O)c2ccc(F)cc2)CC1`, the outcome was inactive.

In the case of `O=C(CSc1nnnn1-c1ccc(Cl)cc1)N1CCc2ccccc2C1`, the result was inactive.

For the compound `CN(C)c1ccc(C(=O)OCC(=O)N2CCCC2)cc1`, the result was inactive.

Regarding `Cc1ccc(S(=O)(=O)NCCC(=O)OCC(=O)Nc2ccccc2Cl)cc1`, the result was inactive.

On to `Cc1ccc(S(=O)(=O)NC(=O)NCc2ccc(Cl)cc2)cc1`, for which the outcome was inactive.

Consider `O=c1cc(N/N=C/c2ccccc2)[nH]c(=O)[nH]1`, for which the outcome was inactive.

On to `COc1ccc(NC(=O)N(C)C[C@H]2Oc3c(NS(=O)(=O)c4cccs4)cccc3C(=O)N([C@H](C)CO)C[C@@H]2C)cc1`, for which the outcome was inactive.

With `COCCCNC(=S)NNC(=O)c1ccccn1`, the result was inactive.

In the case of `Cc1ccc(OCCSc2nnc(-c3cccs3)n2C)cc1`, the result was inactive.

With `CCCC(=O)Nc1ccc(Oc2ccc(NC(=O)CCC)cc2)cc1`, the result was inactive.

Take `COCCCn1c(SCC(=O)NCc2ccco2)nc2sc3c(c2c1=O)CCC3`: the result was inactive.

For the compound `CC(C)(C)c1ccc(-c2csc(NNC3=NCCCCC3)n2)cc1`, the outcome was inactive.

As for `CC(OC(=O)c1ccc([N+](=O)[O-])s1)C(=O)Nc1ncc(Cl)cc1Cl` (stereo unspecified), the result was inactive.

On to `O=C(c1ccc(Cn2cc([N+](=O)[O-])cn2)o1)N1CCCCCC1`, for which the result was inactive.

Take `COc1ccccc1C(=O)OCc1c(-c2ccccc2)ncc2ccccc12`: the result was inactive.

With `Cc1ccc2nc(-c3cccc(NS(C)(=O)=O)c3)cc(-c3ccccc3)c2c1`, the result was inactive.

As for `COC(=O)C1=C(C)N(CCc2cc(OC)c(OC)c(OC)c2)C(=O)N[C@H]1c1cccs1`, the result was inactive.

In the case of `COc1ccc(CNCC(=O)Nc2sccc2C#N)cc1`, the outcome was inactive.

In the case of `Cc1nn(-c2cccc(C(=O)O)c2)c(C)c1Oc1ccccc1O`, the outcome was inactive.

`CCSCC1COC(c2cccn2Cc2ccc(C)cc2)=N1` (stereo unspecified): the result was inactive.

Turning to `COC(=O)CCC(=O)N1CCOCCOCCN(C(=O)CCC(=O)OC)CCOCCOCC1`, the outcome was inactive.

Consider `O=C1c2sc3nc4c(c(=O)n3c2C(=O)N1c1ccccc1)CCC4`, for which the outcome was inactive.

In the case of `CC(=O)OC(C(=O)NCc1ccc2c(c1)OCO2)c1ccccc1Cl` (stereo unspecified), the outcome was inactive.

Regarding `CCC(=O)Nc1cc2c(cc1C(=O)CC)OCCO2`, the outcome was inactive.

For `CCOC(=O)c1cc2n(n1)C(C(F)(F)F)CC(C)N2` (stereo unspecified), the outcome was inactive.

As for `CCCCNC(=O)c1nn2cc(Br)cnc2c1Br`, the outcome was inactive.

With `Clc1ccc(N=c2ssnc2Cl)nc1`, the outcome was inactive.

For the compound `O=C(c1ccsc1)N1CCN(C(=O)c2cccs2)CC1`, the result was inactive.

With `COc1ccc2sc(-c3ccc(S(C)(=O)=O)cc3)c(C#CCO)c2c1`, the result was inactive.

For `COc1ccc(CCN=C(NS(=O)(=O)c2ccc(Cl)cc2)c2ccccc2)cc1`, the result was inactive.

For `CCN(CC)CCSc1nc2ccccc2c(=S)n1-c1ccccc1`, the outcome was inactive.

Consider `O=C(Cn1nc(-c2ccc(Cl)cc2)ccc1=O)NCC1COCCO1` (stereo unspecified), for which the outcome was inactive.

Consider `CCC(C)(C)NC(=O)C(c1ccc(C)o1)N(Cc1cccs1)C(=O)Cn1nnc2ccccc21` (stereo unspecified), for which the result was inactive.

As to `CCC(=O)N1CCc2cc(Br)cc(S(=O)(=O)CC(=O)OC)c21`, the outcome was inactive.

For the compound `CCN(CC(=O)Nc1ccc2c(c1)OCCO2)C(=O)CC1CCCC1`, the result was inactive.

Turning to `O=C(CSc1nc(O)c(Cc2ccccc2)c(=O)[nH]1)c1ccccc1`, the result was inactive.

With `Cc1ccc(CSc2ncnc3onc(C)c23)cc1`, the result was inactive.

As for `CCOC(=O)c1c(NC(=O)c2cc(-c3ccc(O)cc3)on2)sc(C(C)=O)c1C`, the outcome was inactive.

With `C[C@@H](CN1CCC[C@H]1CN1C(N)=NC[C@@H]1Cc1ccccc1)N1C[C@@H](Cc2ccccc2)N(CCc2ccc(Cl)c(Cl)c2)C1=N`, the result was inactive.

In the case of `O=C(CSc1nc(-c2ccco2)cc(C(F)(F)F)n1)Nc1ccc(C(=O)N2CCCCC2)cc1`, the result was inactive.

Take `COc1cccc(OC)c1C(=O)NC(=S)N1CCOCC1`: the result was inactive.

As for `COc1cccc(-n2nnc3c(=O)n(Cc4ccccc4F)cnc32)c1`, the result was inactive.

Consider `CCn1c(SCC(=O)NCc2ccco2)nnc1-c1cccs1`, for which the outcome was inactive.

With `CSc1nc(N)nc2c1ncn2CC(=O)N[C@H](C)c1cccc2ccccc12`, the result was inactive.

On to `COC(=O)C1=C(C)N(Cc2ccccc2)C(=NCCc2c[nH]c3ccccc23)N[C@H]1c1ccccc1`, for which the outcome was inactive.

Regarding `CC(=O)c1c(C)[nH]c(C(=O)NCCC2=CCCCC2)c1C`, the result was inactive.

For `COc1ccc(S(=O)(=O)Nc2ccc3c(c2)CC(=O)N([C@@H](C)CO)C[C@H](C)[C@@H](CN(C)S(=O)(=O)c2ccc(F)cc2)O3)cc1`, the outcome was inactive.

Consider `COc1ccccc1NC(=O)COC(=O)c1[nH]c(=O)[nH]c(=O)c1N`, for which the outcome was inactive.

On to `Cc1cccc(N2CC(C(=O)Nc3nnc(SCC(=O)Nc4nccs4)s3)CC2=O)c1` (stereo unspecified), for which the result was inactive.

Regarding `CN(C)c1nc(C(=O)Nc2ccccc2)nc(N(C)C)n1`, the result was inactive.

With `CCOc1ccc(-c2nc(CSCC(=O)NC3CCCc4ccccc43)c(C)o2)cc1` (stereo unspecified), the outcome was inactive.

Regarding `Cc1cc2cc3c(cc2nc1SCC(=O)N1CCOCC1)OCO3`, the outcome was inactive.

As for `CC(C)(C)OC(=O)CNC(=O)c1[nH]cnc1C(=O)N[C@@H](CCCCN)C(=O)OC(C)(C)C`, the result was inactive.

Take `COc1ccc(OC)c(Nc2nnc(C)c(=O)[nH]2)c1`: the result was inactive.

With `O=C(O)CCCNC(=O)c1cccc(C(=O)NCCCC(=O)O)n1`, the result was inactive.

Turning to `O=C(O)c1cc(O)c2c(c1)[C@@H]([C@H]1c3cc(C(=O)O)cc(O)c3C(=O)c3c(O[C@@H]4O[C@H](CO)[C@@H](O)[C@H](O)[C@H]4O)cccc31)c1cccc(O[C@@H]3O[C@H](CO)[C@@H](O)[C@H](O)[C@H]3O)c1C2=O`, the outcome was inactive.

With `CN(C)CCNC(=O)c1onc(CSc2ccncc2)c1C(=O)NCCN(C)C`, the outcome was inactive.

On to `N#CC(C(=O)NCCc1ccccc1)c1nc2ccccc2nc1N1CCOCC1` (stereo unspecified), for which the result was inactive.

Regarding `COc1ccc(NC(=O)CNC(=O)c2nn(-c3ccc(OC)c(Cl)c3)c(=O)c3ccccc23)c(OC)c1`, the result was inactive.

Consider `Cc1ccc(-c2noc(C3CCN(S(C)(=O)=O)CC3)n2)o1`, for which the outcome was inactive.

Turning to `Cc1nnc(N2C(=O)c3cccc4c([N+](=O)[O-])ccc(c34)C2=O)s1`, the outcome was inactive.

For `CCOC(=O)CCCCCC(=O)Nc1ccc2c(c1)CC(=O)N([C@@H](C)CO)C[C@H](C)[C@@H](CN(C)C(=O)Nc1ccc3c(c1)OCO3)O2`, the result was inactive.

`CSc1ccccc1C(=O)Nc1ccc(C)c(C)c1`: the result was inactive.

On to `CC(C)N(C(=O)[C@H]1CC(CC(=O)NCc2cccc(C(F)(F)F)c2)C(=O)N2CCc3c([nH]c4ccccc34)[C@]12C)C(C)C` (stereo partly specified), for which the result was inactive.

With `N#Cc1ccc(C23OCCN2CCn2nc4ccccc4c23)cc1` (stereo unspecified), the result was inactive.

As to `CCc1ccc(NC(=O)C/C(C)=N/NC(=O)COc2ccc(C)cc2Br)cc1`, the outcome was inactive.

Turning to `COc1ccc(-c2csc(NNC3=NCCCCC3)n2)cc1`, the result was inactive.

For the compound `CC1(C)C2CCC1(CS(=O)(=O)N1CCN(c3ccccc3F)CC1)C(=O)C2` (stereo unspecified), the outcome was inactive.

Turning to `Cc1ccc(O)c(C(=O)c2cc(C#N)c(=O)n(CC3CCCO3)c2)c1` (stereo unspecified), the outcome was inactive.

`CCOC(=O)c1ccc2c(c1)nc(COc1ccc3ccccc3c1)n2CC`: the outcome was inactive.

With `O=C(NCc1ccccn1)c1ccc(OC2CCN(Cc3cccs3)CC2)cc1`, the result was inactive.

Turning to `CCOC(=O)c1sc(Nc2nc(OC)cc(OC)n2)nc1C`, the outcome was inactive.

For the compound `CN(C)C(=O)c1cccc(-c2csc(N3CCC(C(N)=O)CC3)n2)c1`, the result was inactive.

Consider `COc1ccc(-c2ccc3oc(-c4ccsc4)cc(=O)c3c2)cn1`, for which the outcome was inactive.

Turning to `COc1ccc(CCNC(=O)c2cccc(NS(=O)(=O)c3ccccc3F)c2)cc1OC`, the result was inactive.
